Only some compounds are listed: those with a hit (about 12% of all), similar ones and a draw of the others.
PI5P4Ka inh – PI5P4K alpha (human) kinase inhibition | P48426 | PI5P4Kalpha enzyme, ADP-Glo luminescence, 60 min; active compounds read low | max response, % | 1.2% of 330,000 active | AID 652105; active = max response of -50% or lower; inconclusive = between -30% and -50%; inactive = -30% or higher; note: value at the top dose of about 77 µM
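Human PI5P4Kalpha with substrate in 0.038 M HEPES pH 7.4, 0.28 mM EGTA, 0.1% CHAPS, 5% DMSO; reaction started with 5 microM ATP (final), 60 min at room temperature. ADP formed read by ADP-Glo luminescence.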
BAZ2B inh – BAZ2B (human) inhibition. AID 504333. Potency, µM (series often up to 114 µM), actives largely listed as inhibitors. 4.4% of 360,000 active. AlphaScreen BAZ2B-H3K14Ac peptide displacement; note: nearly all actives have a fitted effect of over 60% in size
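Inhibition is scored as reduced AlphaScreen emission. The BAZ2B/b-H3(5-23)K14Ac complex (50 nM each) in PBS pH 7.4, 0.01% Tween-20 meets compound (up to 110 uM) for 30 min at RT before bead addition.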
G9a block – inhibitors of human histone lysine methyltransferase G9a. 8.8% of 350,000 active. G9a H3K9 monomethylation, AlphaScreen, 2 h. Potency, µM (highest dose often 102 µM), hits mostly inhibitors. Q96KQ7. AID 504332; note: nearly all actives have a fitted effect of over 75% in size
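AlphaScreen detection with an anti-monomethyl H3K9 antibody quantified product after a 2 h room-temperature reaction containing 500 nM biotinylated H3K9 peptide, 20 µM SAM and 20 nM enzyme, which had been preincubated 15 min with compound.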
HP1b binding inh – HP1-beta chromodomain-methylated histone interaction inhibition; 0.56% of 390,000 active; Potency, µM (top dose mostly 114 µM), usual class: inhibitors; AlphaScreen HP1-beta / biotin-H3K9me3 peptide binding; P83916; note: nearly all actives have a fitted effect of over 70% in size
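HP1-beta protein (50 nM final) preincubated 30 min at room temperature with biotinylated H3(1-18)K9me3 peptide (50 nM) in PBS pH 7.4, 0.01% Tween-20, then compound added for 30 min. AlphaScreen streptavidin donor/nickel chelate acceptor beads (10 ug/mL final), 30 min dark, luminescence read.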
JMJD2A Tudor – blocks the human JMJD2A Tudor domain; AlphaScreen JMJD2A-Tudor / H3K4me3 peptide binding; Potency, µM (highest dose often 114 µM), most hits filed as inhibitors; 4.4% of 390,000 active; O75164; note: nearly all actives have a fitted effect of over 50% in size
Target sequence (O75164 whole entry, looked up, the tested form may be a part): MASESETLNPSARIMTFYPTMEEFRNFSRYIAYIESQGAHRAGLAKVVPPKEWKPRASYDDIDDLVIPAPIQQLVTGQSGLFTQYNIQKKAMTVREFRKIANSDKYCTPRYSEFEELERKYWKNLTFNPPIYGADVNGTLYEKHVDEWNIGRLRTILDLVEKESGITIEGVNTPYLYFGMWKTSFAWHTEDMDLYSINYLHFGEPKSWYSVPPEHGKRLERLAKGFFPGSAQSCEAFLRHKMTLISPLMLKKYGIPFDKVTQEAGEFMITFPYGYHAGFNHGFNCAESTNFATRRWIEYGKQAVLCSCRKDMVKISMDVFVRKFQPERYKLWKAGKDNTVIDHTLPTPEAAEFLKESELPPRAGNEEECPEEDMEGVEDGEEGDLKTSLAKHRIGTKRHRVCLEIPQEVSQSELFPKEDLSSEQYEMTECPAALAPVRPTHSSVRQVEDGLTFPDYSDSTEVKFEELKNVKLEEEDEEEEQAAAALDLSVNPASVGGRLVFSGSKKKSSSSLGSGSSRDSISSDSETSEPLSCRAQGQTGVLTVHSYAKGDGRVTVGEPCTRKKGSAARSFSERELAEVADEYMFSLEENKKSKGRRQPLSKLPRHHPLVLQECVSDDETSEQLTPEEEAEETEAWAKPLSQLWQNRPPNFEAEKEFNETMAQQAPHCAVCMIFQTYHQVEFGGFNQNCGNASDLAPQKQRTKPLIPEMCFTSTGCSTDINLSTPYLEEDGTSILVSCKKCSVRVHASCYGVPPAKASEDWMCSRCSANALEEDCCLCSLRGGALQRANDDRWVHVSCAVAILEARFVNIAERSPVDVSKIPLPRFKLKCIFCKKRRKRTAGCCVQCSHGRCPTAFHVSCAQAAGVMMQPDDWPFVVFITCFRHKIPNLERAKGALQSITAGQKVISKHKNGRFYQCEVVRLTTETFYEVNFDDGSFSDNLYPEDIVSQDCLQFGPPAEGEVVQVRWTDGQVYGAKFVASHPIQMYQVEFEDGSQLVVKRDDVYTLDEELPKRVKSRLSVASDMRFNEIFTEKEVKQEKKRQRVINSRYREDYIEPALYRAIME
PLK1 PBD inh – blocks phosphopeptide binding to human PLK1 polo-box domain; 2.8% of 360,000 active; Plk1 PBD binding of FITC phosphopeptide, fluorescence polarization; Potency, µM, actives largely listed as inhibitors; AID 720504; P53350; note: series mostly up to about 57 µM; nearly all actives have a fitted effect of over 65% in size
Hits are given with their value; 0 = inactive; ? = inconclusive; - = no result given; ! = a repeat was not active; [ ] = another dose, or the depositor's remark. Unless noted, calls come from the whole dose curve; as a rule, active = well fitted curve in the direction sought with a large enough effect; inconclusive = small, poorly fitted or top-dose-only effect, or another doubt; inactive = no such curve, though single readings can be large; an effect the other way counts as inactive or inconclusive.

SMILES	PI5P4Ka inh	BAZ2B inh	G9a block	HP1b binding inh	JMJD2A Tudor	PLK1 PBD inh
COc1ccc(CCNC(=O)C(=O)NCC(c2cccnc2)N2CCN(c3ccccc3)CC2)cc1 (stereo unspecified)	-	0	0	0	0	-
CCOC(=O)C1CCN(CC(=O)Nc2ccc(S(=O)(=O)N3CCC(C)CC3)cc2)CC1	0	0	0	0	0	0
CCOc1ncccc1C(=O)Nc1cc2c(cc1Br)OCCO2	0	-	-	0	0	0
Cc1[nH]c2ccccc2c1N=Nc1c(C)n(C)n(-c2ccccc2)c1=O	0	?	39.8µM	0	0	0
Cc1ccc2cc(CN(Cc3ccco3)C(=S)NCC3CCCO3)c(=O)[nH]c2c1 (stereo unspecified)	0	0	0	0	0	0
CC(C)CC1Nc2ncnc(N3CCN(c4ccccn4)CC3)c2N(Cc2ccc(Br)cc2)C1=O (stereo unspecified)	0	0	?	0	0	0
CN(C)c1ccc(/C=C/C(=O)c2ccccc2)cc1[N+](=O)[O-]	0	14.1µM	?	?	44.7µM	0
O=C(COc1cc(Cl)c(Cl)cc1Cl)Nc1ccncc1	0	0	0[12.7 µM]	0	89µM	?
CCOC(=O)c1cc(S(=O)(=O)N2CCC(C)CC2)cn1C	0	0	-	0	0	0
O=C(NCc1ccccc1)NC1(C(=O)N2CCN(c3ncccn3)CC2)CCCCC1	0	0	0	0	0[11.4 µM]	27µM
CN1C(=O)C2(NCCc3c2[nH]c2ccccc32)c2ccccc21 (stereo unspecified)	0	0	0[12.7 µM]	0	0	0
O=C(Nc1cccc(-c2nc3cccnc3s2)c1)c1cccc(Br)c1	-	0	17.8µM	0	0	-
CN(C)c1cccc(C(=O)Nc2cc(C(F)(F)F)ccc2-n2cnc3ccccc32)c1	0	?	0	0	0	0
Cc1nnc(SCC2=C(C(=O)O)N3C(=O)C(NC(=O)Cn4nc(C(F)F)c(Cl)c4C)C3SC2)s1 (stereo unspecified)	0	?	?	0	?	?
CC(C)CCN(Cc1ccco1)C(=O)c1cc2c(Cl)nc3ccccc3c2s1	-	0	0	0	0	-
O=C(Nc1nc2c(Br)cccc2s1)C1CC1	0	0	-	0	0	0
CN(C)CCCNCCCNC(=O)/C(=N\O)c1ccccc1	0	0	50µM	0	?	0
COc1cccc(NC(=O)CSc2nnc(-c3cccc(OC(C)C)c3)n2N)c1	0	0	25µM	0	56µM	?
C=CCSc1nnc(NC(=O)CCN2C(=O)C3CC=CCC3C2=O)s1 (stereo unspecified)	0	0	0	0	0	0
O=C(O)c1ccc(-c2ccc(Cl)cc2Cl)o1	?	0	0	0	0	0
Cc1ccc(C(=O)NCC(=O)OC(C(=O)Nc2cc(C(F)(F)F)ccc2Cl)c2ccccc2)cc1 (stereo unspecified)	-	-	-	-	0	-
Cc1ccc(C2CC(=O)n3nc(-c4ccc(F)cc4)nc3S2)cc1 (stereo unspecified)	-	0	0	0	0	-
CCN(CC)C(=O)Cn1cc(C(=O)C(=O)N2CCN(C)CC2)c2ccccc21	0	0	-	0	0	0
O=C(Nc1ccc(F)cc1)c1nc[nH]c1C(=O)O	?	4.5µM	0[2.33 µM]	0	10µM	0
C=C(C)[C@]12C[C@@H](C)[C@@]34OC(Cc5ccccc5)(O[C@@H]1[C@@H]3C=C(COC(=O)Cc1cc(OC)c(O)cc1I)C[C@]1(O)C(=O)C(C)=C[C@@H]41)O2	-	-	0	-	-	-
SMILES	PI5P4Ka inh	BAZ2B inh	G9a block	HP1b binding inh	JMJD2A Tudor	PLK1 PBD inh
CN=C1S/C(=C\c2ccc(N3CCOCC3)cc2C)C(=O)N1C	0	0	0	0	0	0
CNc1c2c(nn1C)CCCC2	0	?	?	39.8µM!	20µM!	0
COCCNC(=O)CCn1c(=O)c2cc(OC)c(OC)cc2n(CC(=O)Nc2ccc(Cl)cc2F)c1=O	-	0	0	0	0	-
COC(=O)C1=C(C)N(CCCC(=O)O)C(=O)NC1c1ccc([N+](=O)[O-])cc1 (stereo unspecified)	-100.9	-	-	0	0	0
Fc1ccc(-n2c(-c3ccc4ccccc4n3)n[nH]c2=S)cc1Cl	0	0	?	0	0	0
Cc1ccc(C2/C(=C(/O)c3ccc4c(c3)CC(C)O4)C(=O)C(=O)N2CCCn2ccnc2)cc1 (stereo unspecified)	0	?	45µM	0	0	0
N#CCC(=O)NNc1c([N+](=O)[O-])cc(C(F)(F)F)cc1[N+](=O)[O-]	0	50.1µM	50.1µM	?	?	0
COC(=O)c1cn(C(=O)c2ccc3c(c2)OCO3)c2ccccc12	0	-	-	-	-	0
O=C(N/N=C(\Cc1ncc[nH]1)c1ccccc1)c1ccncc1	0	8.91µM	0	0	39.8µM	0
CCOC(=O)/C=C1\CN(Cc2cc(OC)c(OC)c(OC)c2)S(=O)(=O)c2ccccc21	0	0	?	0	0	0
N#Cc1cc(Sc2ccccn2)c([N+](=O)[O-])cc1C#N	-85.8	0	0	0	0	0
N#C/C(=C1/SCC(c2ccccc2Cl)S1)n1ccnc1 (stereo unspecified)	-	-	0	-	-	-
O=C(COc1ccc(Cl)cc1)Nc1nnc(C2=COCCO2)o1	0	20µM	0	0	3.5µM	0
O=C(Nc1ccc(Cl)c(-c2nc3ccccc3o2)c1)c1cccc2c(Cl)cccc12	-	0	0	0	0	-
NC(=O)C1(N2CCCCC2)CCN(C(=O)Nc2ccc(Cl)c(Cl)c2)CC1	-	0	0	0	0	-
COc1ccc(N2CCCn3c2nc2c3c(=O)n(CCc3ccccc3)c(=O)n2C)cc1	0	0	0	0	0	0
CC(=O)N1CCc2cc(S(=O)(=O)CCC(=O)Nc3ccccc3F)ccc21	0	0	?	0	50µM	24µM
CC1CC(C)(C)NC(=S)N1CCC(=O)NCc1ccc(Cl)cc1 (stereo unspecified)	0	0	0	0	0	0
Cc1cc(C)cc(OCC(=O)OCC(=O)N(CC(C)C)c2c(N)n(Cc3ccccc3)c(=O)[nH]c2=O)c1	0	0	50µM	0	0	0
Cc1cc(NC(=O)CSCC(=O)N(C)Cc2ccc(Cl)cc2Cl)no1	0	0	0	0	0	0
CCCC1Nc2ccc(C(=O)O)cc2C2C=CCC12 (stereo unspecified)	0	45µM	?	0	56µM	?
Cc1cc2c(s1)c1cnn(Cc3ccc(F)c(C)c3)c(=O)c1n2C	-	-	-	-	0	-
Cc1ccc(OCCNCC(O)COc2ccccc2)cc1 (stereo unspecified)	0	50.1µM	?	0	56.2µM	0
O=C(Nc1ccccc1)N(Cc1c[nH]c2ccccc12)C1CCCCCC1	-	-	0	0	?	-
Cc1nn(-c2ccccc2)c(C)c1/C=N/N1CCN(c2ccccn2)CC1	0	44.7µM	?	?	?	0
O=c1c2c([N+](=O)[O-])cc([N+](=O)[O-])cc2sn1-c1ccc(Br)cc1	-85	5µM	1.4µM	7.9µM	18µM	2.7µM
CCCc1sc(N/N=C/c2ccccn2)nc1-c1ccc(F)cc1	-	?	0	0	44.7µM	0
CC(C)N1CCCC(C)(C(=O)Nc2nc3ccccc3[nH]2)C1 (stereo unspecified)	0	-	-	-	-	0
